In ChEMBL document CHEMBL3988442, “University of Dundee, Small-Polar-MMV Screening Library” (2021):
Values joined by “and” are separate entries in the source; they are usually repeats but may differ in a detail not shown here. Equal values may be shown once. The whole screen tested about 38,000 compounds, of which about 1,200 (3.2%) showed an effect of 50% or more. The median lay at about -58%. The entries come from a sample that favours strong results as a whole.

Test system: Plasmodium falciparum
Experiment: Calibr Malaria Delayed Death Assay SOP
Type: functional, organism-based
Parameters: scale not given: in the data most compounds retested in dose-response had high values
Settings: concentration 4.99e-06 (unit not given; other assays of the set use mol/L)

Row | SMILES | Percent Effect [%] | Percent Effect (4.99 µM)
1 | CN(Cc1ccco1)[C@@H]1CN(Cc2nccs2)C[C@@H]2CCCO[C@@H]21.O=C(O)C(F)(F)F.O=C(O)C(F)(F)F | 29.14 | –
2 | CC(c1ccc(-n2cncn2)cc1)N(C)Cc1ccccn1 (stereo not drawn) | -93.37 | –
3 | CC(C)[C@@H]1CN(CCOc2ccccc2)C[C@H]1NS(=O)(=O)N(C)C | 40.07 | –
4 | CCN(C)S(=O)(=O)NCC1CCCN(Cc2ccccc2F)C1 (stereo not drawn) | 74.13 | –
5 | Cc1cccc(C(C)C)c1NC(=O)NCCN(C(C)C)C(C)C | 37.4 | –
6 | CCN1C(=O)C(C#N)=C(C)/C(=C/C2=Cc3ccccc3OC2)C1=O | -95.4 | –
7 | O=C(CCO)N1CC[C@@H]2CN(C(=O)c3ccco3)CCO[C@@H]2C1 | -32.06 | –
8 | COc1ccccc1CN(C)C(=O)CN1CC(n2nc(C)cc2C)C1 | 77.58 | –
9 | COCCN1CCCCC12CC(=O)N(c1cccc(C#N)c1)C2.O=C(O)C(F)(F)F (stereo not drawn) | -143.4 | –
10 | CCc1cc(N2C[C@H](C3CC3)[C@@H](N)C2)nc(N2CCCC2)n1 | 69.94 | –
11 | CNC(=O)N1CCCCC1c1nnc2n1CCCC2 (stereo not drawn) | -92.12 | –
12 | CN(C)[C@H]1CCCCN(C(=O)COCc2nc3cc(F)ccc3[nH]2)C1 | -11.74 | –
13 | CS(=O)(=O)NCC1CCCCN1Cc1cccc(C#N)c1 (stereo not drawn) | -99.98 | –
14 | COc1ccccc1N1CCC(CNCc2cccc(OC)c2OC)C1 (stereo not drawn) | 55.95 | –
15 | Cc1cc(CN(C)c2nc(-c3ccco3)nc3c2CCN(C)CC3)on1 | -7.108 | –
16 | c1coc(CN2CCn3c(nc4ccccc43)C2)c1 | -138.4 | –
17 | Cc1ccc(S(=O)(=O)N2CCC(S(=O)(=O)c3nncn3C)CC2)cc1C | -38.79 | –
18 | Cc1nn(C)c(C)c1S(=O)(=O)NCC1(C(N)=O)CCOCC1 | -35.42 | –
19 | CCSc1ccc(C(=O)NCCc2nnc(-c3ccco3)[nH]2)cn1 | -77.1 | –
20 | CN(Cc1cc(F)cc2cccnc12)CC1CCN(CCO)CC1 | 84.26 | –
21 | CC(=O)N1CCC(Oc2ccc(Cl)cc2C(=O)N2CCCO2)CC1 | -31.72 | –
22 | O=S1(=O)[C@@H](c2ccccc2)[C@H](CO)CN1c1ccccc1 | -141.9 | –
23 | CCc1nc(C)c(CC(=O)N2CCC3(CC2)OCCCC3OC)c(=O)[nH]1 (stereo not drawn) | -118.2 | –
24 | CN1CCN(Cc2ccccc2CNC(=O)c2cc(Cl)ccc2F)CC1 | 65.2 | –
25 | CO[C@H]1CCN(Cc2c(C)noc2C)[C@@H]2CN(Cc3ccncc3)C[C@H]12.O=C(O)C(F)(F)F.O=C(O)C(F)(F)F.O=C(O)C(F)(F)F | -5.39 | –
26 | COCC(O)CNC(=O)c1cc(COc2ccc3c(c2)CCCC3)on1 (stereo not drawn) | -3.069 | –

Row | SMILES | Percent Effect [%] | Percent Effect (4.99 µM)
27 | COCC1CC2(CCN(Cc3cccc(C#N)c3)CC2)CN1C(C)C.O=C(O)C(F)(F)F.O=C(O)C(F)(F)F (stereo not drawn) | 72.4 | –
28 | Cc1ccc(CCNC(=O)Cn2nc(C)n(Cc3ccccc3)c2=O)s1 | -1.162 | –
29 | Cc1ccc(N2CCN(C(=O)CCc3ccc(O)cc3)CC2=O)cc1 | -38.56 | –
30 | Cn1ccnc1CCC1CCCCN1Cc1nccn1C (stereo not drawn) | 23.43 | –
31 | CCN(CCO)Cc1ccc(Br)c2cccnc12 | 54.32 | –
32 | O=C(NC1CCCN(CCCc2ccccc2)C1)c1ccncc1 (stereo not drawn) | -32.27 | –
33 | Cc1nn(CC(=O)O)c(C)c1NS(=O)(=O)c1cc2ccccc2s1 | -90.75 | –
34 | CCn1cc(NC(=O)NCC(C)N(C)C)cn1 (stereo not drawn) | -90.57 | –
35 | O=C(C1CCC1)N1CC[C@@H]2CN(Cc3cccnc3)S(=O)(=O)[C@@H]2CC1 | -57.62 | –
36 | Cc1ccc(CN2CC[C@@H]3[C@@H](CO[C@H]3CN3CCN(C)CC3)C2)cc1.O=C(O)C(F)(F)F.O=C(O)C(F)(F)F.O=C(O)C(F)(F)F | -1.718 | –
37 | CN(C)CC1(O)CCCN(c2noc(-c3ccccc3)n2)CC1 (stereo not drawn) | -4.701 | –
38 | COCCCN(C)C(=O)c1cccc(Nc2cnccn2)c1 | -92.25 | –
39 | Cc1cc(CN(C)C(=O)C(c2ccccc2)N2CCSCC2)no1 (stereo not drawn) | -62.62 | –
40 | Cc1ccccc1N1CCN(c2nc(N(C)C)nc3c2CCNC3)CC1 | 36.34 | –
41 | CN(Cc1ccco1)[C@@H]1CN(Cc2ccncc2)C[C@@H]2CCCO[C@@H]21.O=C(O)C(F)(F)F.O=C(O)C(F)(F)F.O=C(O)C(F)(F)F | 7.341 | –
42 | COc1ccc(-n2nnnc2C(C)(C)Nc2ccc(C)cc2C)cc1 | -134.7 | –
43 | COc1cc(CNCc2ccc(C(C)O)cc2)cc2c1OCO2 (stereo not drawn) | 7.669 | –
44 | COCCc1nnc(NC(=O)CCCc2ccccc2)o1 | -177.1 | –
45 | O=C(O)c1ccc(CNC(=O)C2CCN(C(=O)C3CCC3)CC2)s1 | -58.95 | –
46 | COC(=O)NCC(=O)NCC(C)(C)c1cccc(C(F)(F)F)c1 | 46.67 | –
47 | CC(O)CN1CCC(CN(C)CC(=O)NC(C)C)CC1 (stereo not drawn) | -132.6 | –
48 | CN(C)C(=O)CN1CCc2ncnc(C3CC3)c2CC1 | -29.69 | –
49 | CNC(=O)N1CCC(NC(=O)c2cnn(C)c2)CC1 | -113.2 | –
50 | CN(C)CCOCc1cncc2c1CCN(C(=O)C1CCOCC1)C2.O=C(O)C(F)(F)F.O=C(O)C(F)(F)F | -70.85 | –
51 | O=C(Nc1cn[nH]c1)N1CCN(CCSc2ccccc2)CC1 | -6.157 | –
52 | CC(C)N(CC(N)=O)C(=O)c1cnc(-c2ccc3c(c2)OCO3)s1 | -184.6 | –

Row | SMILES | Percent Effect [%] | Percent Effect (4.99 µM)
53 | CCC(=O)N1CCc2onc(CNS(C)(=O)=O)c2C1 | -110.9 | –
54 | COc1cc2c(cc1CNC(=O)C(C)n1ccnc1C(C)C)OCCO2 (stereo not drawn) | 8.922 | –
55 | COc1cc(CNCC(O)c2ccccc2)cc2c1OCO2.Cl (stereo not drawn) | 59.91 | –
56 | CC(C)Oc1cccc(C(O)CNC(=O)NCc2cccs2)c1 (stereo not drawn) | -103.2 | –
57 | CC(C)[C@@H]1CN(Cc2ccsc2)C[C@H]1NS(=O)(=O)N(C)C | 65.02 | –
58 | O=C(Nc1c(N2CCCC2)cccc1N1CCCC1)c1ccccn1 | -13.71 | –
59 | Cc1nc2c(N3CCN(Cc4ccccc4)CC3)nc(N)nc2n1C | -81.58 | –
60 | Cc1cc(C2CCCN2C(=O)NCc2c(C)cc(C)[nH]c2=O)on1 (stereo not drawn) | -57.59 | –
61 | CC1(C)CN(C(CNS(N)(=O)=O)c2ccc(Cl)cc2)CCO1 (stereo not drawn) | -0.7806 | –
62 | COC(=O)NCC(=O)N1CCCC1c1nc(-c2ccccc2F)c[nH]1 (stereo not drawn) | -22.14 | –
63 | Cc1nccn1CCCN1CCCC(c2ccccc2)C1 (stereo not drawn) | 77.62 | –
64 | CC(C)Nc1ncnc2c1CCN(C(=O)NCc1cccc(F)c1)CC2 | -3.86 | –
65 | CCN(CC)C(CNS(=O)(=O)NCc1ccccc1)c1ccco1 (stereo not drawn) | 65.52 | –
66 | CN1CC(NC(=O)Nc2cnn(-c3ccccc3Cl)c2)CCC1=O (stereo not drawn) | -125.7 | –
67 | Cc1ccc(-c2cn3c(n2)CO[C@@H](CNCc2nccn2C)C3)cc1 | 87.31 | –
68 | CC(NCCCN1CCCC1=O)c1ccc(F)cc1N(C)C (stereo not drawn) | -66.62 | –
69 | COc1ccccc1N1CCC(CNS(=O)(=O)c2c(C)nn(C)c2C)C1 (stereo not drawn) | -22.9 | –
70 | CN(C)CCN(Cc1ccc(Cl)cc1)C(=O)c1ccncc1 | 51.29 | –
71 | N#CCSCCCN1CCN(C(=O)c2ccccc2F)CC1 | -147 | –
72 | Cc1cc(C(C)(O)CNC(=O)CCOCC(C)C)c(C)o1 (stereo not drawn) | -34.27 | –
73 | CSCc1noc(CN2CC(Cc3ccccc3)CC2=O)n1 (stereo not drawn) | -65.09 | –
74 | CCn1ccnc1CN1CCCC1c1c(C)nn(C)c1OC (stereo not drawn) | -32.78 | –
75 | Cc1cc(C)n(C2CN(CC(=O)N(C)Cc3ccsc3)C2)n1 | 24.51 | –
76 | Cc1cc(C)nc(NC2CCC(=O)N(C)C2)n1 (stereo not drawn) | -38.75 | –
77 | Cc1cccc(NC(=O)c2ccc(-n3cncn3)nn2)n1 | -82.38 | –
78 | O=C(C1CC1)N1CCC2(CC1)COCCN2Cc1ccc(F)cc1.O=C(O)C(F)(F)F | -44.57 | –

Row | SMILES | Percent Effect [%] | Percent Effect (4.99 µM)
79 | Cc1noc2ncc(S(=O)(=O)N3CCCC(C)(C)CC3)cc12 | -55 | –
80 | CCc1noc(C)c1C(=O)N1CCC2(CCCN(CC(C)(C)C)C2=O)C1 (stereo not drawn) | – | -34.55% and -37.04%
81 | CC[C@@]1(O)CCN(c2ncc(Cl)cc2F)C[C@H]1O | -98.16 | –
82 | Cc1nc2ccnn2c(C)c1CCC(=O)N1CCN(CCO)CC1 | -40.17 | –
83 | CN(C)S(=O)(=O)N1CC[C@]2(O)CCN(Cc3cc(F)cc(F)c3)C[C@@H]2C1 | -90.9 | –
84 | COCCCN(C)C1CCCN(Cc2noc(C3CC3)n2)C1 (stereo not drawn) | -38.52 | –
85 | O=C(N1CCN(CCO)CC1)C1(O)Cc2ccccc2C1 | -7.059 | –
86 | CN(Cc1noc2c1CCCC2)C(=O)Nc1cccc(S(N)(=O)=O)c1 | -16.52 | –
87 | Cc1noc(CN(C)C2CCCN(Cc3noc(C4CC4)n3)C2)n1 (stereo not drawn) | -141.9 | –
88 | CCOC[C@@H]1CC[C@H]2[C@H](CCN2C(=O)c2ccncc2F)O1 | -16.41 | –
89 | COc1ccccc1C1(CNCc2cccc(C#N)c2)CCOCC1 | 66.05 | –
90 | CC/N=c1\nc(NCC)nc2n1C(O)(Nc1ccc(C)cc1C)CS2 (stereo not drawn) | -60.63 | –
91 | CN(CC1CCN(CCO)CC1)CC(O)c1ccc(F)cc1 (stereo not drawn) | 68.91 | –
92 | Cn1c(CN2CCOCC2)cc(=O)c(O)c1CN1CCCCC1 | -218.7 | –
93 | COc1cc(CN2CCCC2)ccc1OC12CCCN(CC1)C2 (stereo not drawn) | -168.7 | –
94 | COCCN(C/C=C/c1ccccc1)Cc1ccccn1 | 20.8 | –
95 | CCc1ccccc1OCCNCCc1c[nH]cn1 | 69.73 | –
96 | COC(=O)c1ccc(CNC(C)(C)c2ccccc2OC)o1 | -1.138 | –
97 | Cc1nccc(-c2cccc(NCC(=O)N3CCOC(C)C3)c2)n1 (stereo not drawn) | -139.7 | –
98 | NC(=O)C1(c2cnccn2)CCCN1Cc1ccccn1 (stereo not drawn) | -37.82 | –
99 | CN(C)C(=O)CN1CCOCC2(C1)CN(c1ncc(F)cn1)CCO2.O=C(O)C(F)(F)F (stereo not drawn) | -15.1 | –
100 | COCCN1CC[C@@H](O)[C@@H]1Cc1ccccc1.O=C(O)C(F)(F)F | -35.17 | –
101 | COc1nccnc1-c1cc(NC2CCNCC2)nc2[nH]ccc12 | -131.1 | –
102 | Cc1nn(C)c(C)c1CN1CCNCC1 | -151.9 | –
103 | CNCc1nc(-c2ccc3c(c2)OCO3)c[nH]1.Cl.Cl | -83.48 | –
